# SUMO Mot1 rescue: blocks SUMOylation pathway, rescuing yeast Mot1-301 growth. 320,000 tested, 1% active. AID 2716. growth rescue, % at 18.8 µM. S. cerevisiae Mot1-301 growth rescue, ATP luminescence, 38.5C; percent above DMSO median, 100 means doubled;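 active = every valid replicate shows activation above 250% relative to neutral control wells; inactive = the rest, any valid replicate at or below 250%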;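 note: OY570 slx delta 5 strain wells were the positive control but not used for scaling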
# MEKK2 mut-MEK5: signal of MEK5 binding to mutant human MEKK2 PB1 domain; percent response, % at 10 µM; bead flow cytometry, Alexa488-MEK5 binding to MEKK2 mutant; 290,000 tested, 0.35% active; AID 1530; in the data active = percent response above about 24%, passing the limit was not always enough
# CHT inh: human CHT choline transport inhibition | Q9GZV3 | CHT-expressing cells, membrane potential dye, choline response; hits give low values | B-score at 10 µM | 310,000 tested, 0.86% active | AID 488975;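 active = B-score over 3 SD under the library average, and starting fluorescence ratio not unusually high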;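 note: choline stimulus applied at its EC90 after an EC20 pre-addition; B-score computed on integrated fluorescence ratio after choline addition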
# Target sequence (Q9GZV3 whole entry, looked up): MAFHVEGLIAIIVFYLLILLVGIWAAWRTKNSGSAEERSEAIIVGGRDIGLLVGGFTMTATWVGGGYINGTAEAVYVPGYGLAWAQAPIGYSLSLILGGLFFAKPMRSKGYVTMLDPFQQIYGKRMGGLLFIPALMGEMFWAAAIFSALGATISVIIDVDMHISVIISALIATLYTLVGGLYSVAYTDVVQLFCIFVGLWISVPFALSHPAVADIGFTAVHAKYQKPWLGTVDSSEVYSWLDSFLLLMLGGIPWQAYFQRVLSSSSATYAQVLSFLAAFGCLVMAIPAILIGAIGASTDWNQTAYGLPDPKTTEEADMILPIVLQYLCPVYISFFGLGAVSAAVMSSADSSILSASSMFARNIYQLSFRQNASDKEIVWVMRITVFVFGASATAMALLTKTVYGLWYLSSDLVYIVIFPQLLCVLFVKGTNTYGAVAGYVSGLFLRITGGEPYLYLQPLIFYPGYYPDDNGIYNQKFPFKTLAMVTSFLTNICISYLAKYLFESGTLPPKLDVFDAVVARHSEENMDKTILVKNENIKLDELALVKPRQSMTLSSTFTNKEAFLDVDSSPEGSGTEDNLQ
# MEKK3 PB1 HTS: raises or lowers MEK5 binding to the human MEKK3 PB1 domain; Q99759; bead-based flow cytometry, Alexa488-MEK5 binding to MEKK3; actives lie on both sides; 0 = blocked by unlabeled MEK5, 100 = vehicle; binding response (% of control), % at 10 µM; 290,000 tested, 1.4% active; AID 1529;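 active = binding response more than 3 SD above or below the average of its plate-row segment, actives on both sides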;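 note: Alexa488 bead fluorescence after subtracting the streptavidin-only scavenger bead signal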
# CHT allo act: allosterically activates the human high affinity choline transporter. Q9GZV3. CHT-expressing cells, membrane potential dye, choline EC20; hits give high values; LV-AA mutant CHT in HEK293 cells. B-score at 10 µM. 310,000 tested, 0.49% active. AID 488977;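 active = initial fluorescence not abnormally high and integrated response B-score, plate-corrected, over 3 SD above library mean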
# MEKK2wt PB1 HTS: raises or lowers MEK5 binding to wildtype human MEKK2 PB1 domain; 290,000 tested, 1.1% active; bead flow cytometry, Alexa488-MEK5 binding to MEKK2 WT; actives lie on both sides; Q9Y2U5; binding response (% of control), % at 10 µM; in the data active = binding response below about 67% or above about 130%
# CHT act confirm: confirmation of human choline transporter (CHT) activators; CHT-expressing cells, membrane potential dye fluorescence (FDSS); % of choline EC20–EC90 response window; HEK293 expressing CHT LV-AA mutant; choline added at its EC20; shares compounds with CHT allo act; AID 504833; 2,500 tested, 91% active; activation, % at 10 µM;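 active = primary screen active, with duplicate mean activation above negative control mean plus 3 SD, cut at about 11% in these data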
# HEK293 MP dye: counter-screen for CHT activators: effect in parental HEK293 cells; shares compounds with CHT allo act; membrane potential dye fluorescence (FDSS); measured after EC20 choline addition; ratio readout change at 10 µM, hits read low; 2,500 tested, 62% active; AID 623908;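 active = duplicate-averaged ratio beyond 3 SD from buffer wells, up or down, though filed actives are nearly all decreases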
# The depositor's hits bear a star; i = inactive; / = not tested or not shown. Most compounds without a hit are left out; they make up all but 4.1% or so of the library.
SMILES,SUMO Mot1 rescue,MEKK2 mut-MEK5,CHT inh,MEKK3 PB1 HTS,CHT allo act,MEKK2wt PB1 HTS,CHT act confirm,HEK293 MP dye
COc1ccc(NC(=O)C(=O)NNC(=O)c2cccs2)c(OC)c1,-7.0,5.0,i,98.0,7.22*,101.0,69.1*,-46.8*
CC(=O)N1CCN(c2ccc(NC(=O)c3cccc([N+](=O)[O-])c3)cc2)CC1,-5.9,3.0,i,102.0,i,102.0,/,/
CCCc1cc(=O)oc2c(C)c(OCC(=O)NCCCn3ccnc3)ccc12,-5.6,-3.0,i,97.0,i,98.0,43.7*,-44.3*
COc1ccc(CNc2nc3ccccc3n2CCN2CCCCC2)cc1,-8.0,4.0,i,99.0,i,110.0,25.5*,-20.6*
CC(C)(C)c1ccc(C(=O)Nc2cccnc2)cc1,-2.6,3.0,i,102.0,i,100.0,/,/
COc1ccccc1/C=N\NC(=O)c1ccc(COc2ccc(C)c(C)c2)o1,5.6,/,i,/,i,/,/,/
O=S(=O)(c1cccc2nsnc12)N1CCN(C/C=C/c2ccccc2)CC1,184.9,3.0,i,100.0,i,104.0,/,/
COc1cccc2c(=O)c3c(cnn3C)n(C)c12,32.0,/,i,/,10.1*,/,50.8*,-54.8*
Cc1cc(C[n+]2cc(Br)ccc2N)c2ncccc2c1,0.1,0.0,i,99.0,8.47*,103.0,49.3*,-43.9*
CC1CCC(N2CCN(S(=O)(=O)Cc3ccccc3)CC2)CC1 (configuration not stated),163.9,-1.0,i,104.0,i,105.0,/,/
C=CC[n+]1c(-c2ccc(Cl)cc2Cl)csc1Nc1c(C)n(C)n(-c2ccccc2)c1=O,-21.3,1.0,i,100.0,8.4*,100.0,5.0,i
CCN(CC)S(=O)(=O)c1ccc(=O)n(CC(=O)N2CCCc3cc(C)ccc32)c1,23.4,/,/,/,/,/,/,/
O=C(CN1CCN(CC(=O)Nc2cccc(F)c2)CC1)Nc1ccc(-c2ccccc2)cc1,-8.3,-1.0,i,103.0,i,106.0,/,/
Cc1csc2c(N3CCN(C(=O)NC(C)(C)C)CC3)ncnc12,-10.9,12.0,i,114.0,i,109.0,/,/
O=C(c1ccccc1)c1cc([N+](=O)[O-])ccc1N1CCOCC1,279.2,29.0,i,106.0,i,113.0,57.4*,i
COCCNC(=O)c1c(N)n(/N=C/c2cccs2)c2nc3ccccc3nc12,123.7,7.0,i,111.0,i,109.0,28.0*,i
O=C(NC(=S)Nc1nc2c(s1)CSc1ccccc1-2)c1ccccc1,15.5,-8.0,i,80.0,i,88.0,/,/
CCN(c1cccc(C)c1)S(=O)(=O)c1c(C)[nH]c(C)c1C(=O)N1CCCCC1,4.5,0.0,i,98.0,i,102.0,/,/
CN(C)Cc1cc(C(C)(C)c2cc(CN(C)C)c(O)c(CN(C)C)c2)cc(CN(C)C)c1O,-5.2,26.0,i,104.0,8.32*,128.0,51.9*,-57.7*
O=C(CSc1nnc(CNC(=O)c2cccc(C(F)(F)F)c2)o1)NC1CCCCC1,4.4,3.0,i,103.0,i,106.0,/,/
O=C(C[n+]1cc(-c2ccc(Br)cc2)n2c1CCCCC2)c1ccccc1,3.4,-1.0,i,105.0,i,107.0,23.4*,i
CC(=O)c1ccc(OCC(=O)N2CCCC(Nc3ccc(C)c(C)c3)C2)cc1 (configuration not stated),150.3,9.0,i,99.0,i,96.0,/,/
Cc1ccccc1-n1cnc2cc(NCc3cccs3)ccc21,-4.8,-2.0,i,104.0,i,101.0,/,/
COc1ccc(-c2noc(CSc3nc4ccccc4c(=O)n3-c3ccccc3)n2)cc1OC,1.7,0.0,i,100.0,i,97.0,13.9*,i
Cc1ccc(NC(=O)C2CCN(C(=O)c3ccc(F)cc3)CC2)nc1,4.6,/,i,/,i,/,/,/
SMILES,SUMO Mot1 rescue,MEKK2 mut-MEK5,CHT inh,MEKK3 PB1 HTS,CHT allo act,MEKK2wt PB1 HTS,CHT act confirm,HEK293 MP dye
COc1ccccc1-n1cnc2cc(NCc3cccs3)ccc21,21.2,4.0,i,102.0,6.97*,108.0,59.4*,i
CCCCN(CCCC)CC(O)COc1ccccc1C(=O)Nc1ccccc1 (configuration not stated),-6.8,7.0,i,106.0,7.1*,116.0,-0.1,i
O=C(CSCc1cc(=O)n2nc(C3CC3)sc2n1)Nc1ccccc1Cl,10.0,2.0,i,102.0,i,100.0,/,/
Cc1cc(NCCCN2CCOCC2)n2c(nc3ccccc32)c1C#N,-5.7,5.0,i,108.0,6.35*,109.0,55.4*,-91*
Cn1c(C(=O)NCCN2CCCCCC2)cc2c(=O)n(C)c3ccccc3c21,23.9,3.0,i,97.0,i,100.0,25.3*,-27.4*
CCOC(=O)N1CCC2(CC1)C(C#N)=C(N)Oc1n[nH]c(C)c12,14.4,14.0,i,110.0,i,107.0,/,/
CCN(C(=O)CSc1nnnn1-c1ccccc1)C1CCS(=O)(=O)C1 (configuration not stated),-1.3,-14.0,i,91.0,i,90.0,/,/
COc1ccc2cc(C#N)c(SCC(=O)N3CCCC3)nc2c1,30.6,1.0,i,96.0,i,101.0,/,/
Cn1c(N=Nc2ccccc2)nc2ccccc21,-43.9,-1.0,i,81.0,6.45*,95.0,28.8*,-52.7*
Cc1cc(NCCN(C)C)n2nc(-c3cccs3)cc2n1,6.8,/,i,/,10.2*,/,47.3*,-89.1*
Cc1ccc(OCC(O)CNC2CCCC2)c(C)c1 (configuration not stated),6.5,2.0,i,103.0,i,109.0,/,/
N#Cc1cc(Sc2ccccn2)c([N+](=O)[O-])cc1C#N,149.8,-4.0,i,97.0,i,97.0,46.0*,-41.3*
CC1=C/C(=C\c2ccc(Br)o2)C(=O)O1,11.8,0.0,i,99.0,i,114.0,/,/
CCN(CC)CCn1c(=N)n(CC(=O)c2ccc(Br)s2)c2ccccc21,-7.3,9.0,i,96.0,6.41*,116.0,21.2*,i

# Compound activity deposited in PubChem by several laboratories.
